KCNH2 3.1 block: qHTS for Inhibitors of KCHN2 3.1: Mutant qHTS. Potassium voltage-gated channel subfamily H member 2, brain isoform KCNH2 3.1 (human). AID 720553, 2013. U2OS KCNH2 3.1, thallium flux FluxOr; stronger effect = lower value. 340,000 compounds, 0.95% hits. activity change, % (tested at about 1.8 µM);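 active = maximum activity change below -70%; inconclusive = maximum activity change from -70% to -50%; inactive = maximum activity change above -50%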;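 also: thallium influx rate constant from kinetic fluorescence after stimulation buffer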
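Kinetic fluorescence (2 min after stimulation buffer) measures Tl+ influx through KCNH2 3.1 expressed by viral transduction in U2OS cells; the rate constant is normalized against DMSO controls serving as positive and negative references.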
RGS4 inhibitor: Inhibitors of Regulator of G Protein Signaling (RGS) 4: qHTS; Regulator of G-protein signaling 4 (Homo sapiens), P49798; Transcreener GDP fluorescence polarization, RGS4-accelerated GTP hydrolysis; Potency, µM (titrated, usually from 114 µM), for inactives: top-dose activity change, negative = inhibition, hits mostly inhibitors; 390,000 compounds, 0.039% hits; also: potency is read from the fitted curve at half-maximal effect; nearly all actives have a fitted effect of over 75% in size
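MLSMR compounds (23 nl, pin-transferred) preincubated 10 min at room temperature with a 500nM (2x) first reagent, then RGS4 at 900nM (2x) plus Transcreener GDP mix added; fluorescence polarization (620/688 nm) read before and after 90 min at 30 °C.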
KCNH2 WT inh: qHTS for Inhibitors of KCHN2 3.1: Wildtype qHTS; U2OS, BacMam KCNH2, thallium flux FluxOr; stronger effect = lower value; activity change, % at 1.84 µM; Voltage-gated inwardly rectifying potassium channel KCNH2 (Homo sapiens), Q12809; AID 720551, 2013; 340,000 compounds, 0.37% hits;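 active = maximum activity change below -70%; inconclusive = maximum activity change between -70% and -50%; inactive = maximum activity change above -50%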
Target sequence (Q12809 whole entry, looked up): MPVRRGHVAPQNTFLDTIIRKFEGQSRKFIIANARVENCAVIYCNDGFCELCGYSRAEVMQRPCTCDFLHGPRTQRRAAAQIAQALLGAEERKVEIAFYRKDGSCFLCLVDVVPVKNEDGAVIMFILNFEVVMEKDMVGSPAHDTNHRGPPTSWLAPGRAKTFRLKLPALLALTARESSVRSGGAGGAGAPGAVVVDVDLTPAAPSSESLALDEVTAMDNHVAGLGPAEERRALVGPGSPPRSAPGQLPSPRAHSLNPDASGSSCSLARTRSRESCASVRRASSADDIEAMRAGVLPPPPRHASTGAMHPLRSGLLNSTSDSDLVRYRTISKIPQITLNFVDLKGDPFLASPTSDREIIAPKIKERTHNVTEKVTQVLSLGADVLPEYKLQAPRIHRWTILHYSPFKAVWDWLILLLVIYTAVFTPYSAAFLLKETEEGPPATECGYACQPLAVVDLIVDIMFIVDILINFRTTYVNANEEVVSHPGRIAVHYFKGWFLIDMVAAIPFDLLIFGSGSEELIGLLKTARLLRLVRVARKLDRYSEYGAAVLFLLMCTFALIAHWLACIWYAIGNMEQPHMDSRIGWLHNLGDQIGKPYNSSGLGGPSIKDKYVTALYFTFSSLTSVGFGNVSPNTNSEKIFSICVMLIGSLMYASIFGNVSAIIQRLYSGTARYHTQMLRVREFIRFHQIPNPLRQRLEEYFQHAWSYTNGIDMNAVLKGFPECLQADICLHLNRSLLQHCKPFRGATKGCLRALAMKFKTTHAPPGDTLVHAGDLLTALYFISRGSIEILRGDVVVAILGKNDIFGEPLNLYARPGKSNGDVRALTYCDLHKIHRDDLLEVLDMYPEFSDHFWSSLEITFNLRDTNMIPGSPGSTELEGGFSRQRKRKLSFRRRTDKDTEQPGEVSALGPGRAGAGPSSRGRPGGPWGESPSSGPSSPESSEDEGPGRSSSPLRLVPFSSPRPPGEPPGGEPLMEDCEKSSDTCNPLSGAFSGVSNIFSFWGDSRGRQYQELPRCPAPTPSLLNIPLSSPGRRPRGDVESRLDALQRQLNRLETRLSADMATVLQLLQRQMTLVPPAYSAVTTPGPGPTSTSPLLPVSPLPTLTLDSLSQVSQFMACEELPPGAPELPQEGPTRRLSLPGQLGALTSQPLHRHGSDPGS
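U2OS cells were transduced with wild-type KCNH2 virus (2.03 x 10^8 / mL) for 4 h at room temperature, then cultured overnight at 37 C. Thallium flux was read with FluxOr dye. Rate constants were normalized to DMSO controls.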
PGK inhibitor: qHTS Assay to Find Inhibitors of Phosphoglycerate Kinase; Phosphoglycerate kinase, glycosomal (Trypanosoma brucei brucei), P07378; PGK/GAPDH coupled, Kinase-Glo luminescence, 60 min; Potency, µM (top dose mostly 57.5 µM), inactives show at the highest dose activity change, negative = inhibition, most hits filed as inhibitors; 380,000 compounds, 0.043% hits; also: potency is read from the fitted curve at half-maximal effect; nearly all actives have a fitted effect of over 60% in size
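Luminescent ATP detection (Kinase-Glo Plus) follows a 60-minute room-temperature incubation, with wells lacking PGK as controls. Buffer: 100 mM TEA (pH 7.6), 5 mM MgCl2, 0.01% Tween-20. Coupling enzyme GAPDH (100 nM final) supplies unstable 1,3-BPG in-well.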
KAT2A inh: qHTS Assay for Inhibitors of GCN5L2; Potency, µM (titrated, usually from 58.9 µM), for the others: at the top dose activity change, negative = inhibition, actives largely listed as inhibitors; AID 504327, 2011; 390,000 compounds, 0.21% hits; GCN5L2 HAT assay, ThioGlo1 CoA-SH fluorescence; also: potency is read from the fitted curve at half-maximal effect
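qHTS, 1536-well. 20nM enzyme, pH 7.5 HEPES/EDTA/Tween-20 buffer; 15 min compound preinc., RT. Start: 75uM H3(1-25), 70uM AcCoA, 50uM ThioGlo1. Read Ex340/Em540 at t=0 (autofluorescence flag) and t=20 min.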
Pin1 inh: qHTS Assay to Find Inhibitors of Pin1 | 390,000 compounds, 0.009% hits | Potency, µM (titrated, usually from 115 µM), inactives show at the highest dose activity, negative = inhibition, usual class: inhibitors | Pin1 FP peptide displacement, HiFluor488, 10 min | Peptidyl-prolyl cis-trans isomerase NIMA-interacting 1 (Homo sapiens), Q13526; active = well fitted inhibition curve with a large enough effect in the polarisation, with a control signal flat, not every such curve was filed as active; inconclusive = small, poorly fitted or top-dose-only effect, or effect the other way, or a change in a side signal; inactive = no such curve, though single readings can be large or run the other way; the % refers to the polarisation; also: potency is read from the fitted curve at half-maximal effect
Active calls of the source: *; i = inactive; ? = inconclusive; · = no result shown; [ ] = another dose, or the depositor's remark. Hits are enriched below; roughly 1.2% of the tested compounds scored in any of these assays. Unless noted, calls follow the shape of the dose curve; as a rule, active = well fitted curve in the direction sought with a large enough effect; inconclusive = small, poorly fitted or top-dose-only effect, or another doubt; inactive = no such curve, though single readings can be large; an effect the other way counts as inactive or inconclusive. % is scaled to controls: 0 for no effect and ±100 for the full control effect.

SMILES	KCNH2 3.1 block	RGS4 inhibitor	KCNH2 WT inh	PGK inhibitor	KAT2A inh	Pin1 inh
CCNC(=S)NC1CC2CCCC(C1)N2Cc1ccc(C)cc1 (configuration not stated)	-44	-3%	15	-5%	0%	1%
COCCNC(=O)CCN1C(=O)c2cccnc2Oc2ccc(C)cc21	·	0%	·	11%	-12%	-4%
CCOC(=O)CCSc1n[nH]c(=S)s1	12	-51%	0	-6%	?	1%
Cc1cc(C)n2c(Br)c(CSc3nc4ccccc4s3)nc2n1	-78*	?	6	-5%	-8%	?
CN(Cc1ccccc1)c1ncnc2sccc12	-7	-7%	-124*	-3%	-1%	-2%
COc1ccc(Nc2nc(N)nc(CN3CCN(c4ccc(F)cc4)CC3)n2)cc1	-77*	3%	47	5%	-3%	4%
COc1ccccc1Nc1nc(N)nc(CN2CCN(Cc3ccccc3)CC2)n1	-77*	-6%	-21	-3%	-5%	3%
Cc1cccc(C)c1OCCNC(=O)c1ccc2ccccc2n1	-89*	14%	-3	8%	8%	?
COc1ccc(NC(=O)c2sc3nc(C)c(C(=O)Nc4ccc(C)cc4C)c(-c4ccc(C)o4)c3c2N)cc1	·	0%	·	1%	-28%	?
COc1ccc(NC(=O)c2cnc(SCC(=O)Nc3nc4ccc(C)cc4s3)n(C)c2=O)cc1	·	-45%	·	-5%	0%	4%
C=C1CCN([C@@H](CC(C)C)C(=O)NCCC(C)C)S(=O)(=O)c2ccccc21	-75*	17%	-2	5%	·	?
N=c1n(CCN2CCCCC2)c2ccccc2n1CC(O)COc1ccc(Cl)cc1Cl (configuration not stated)	·	5%	·	-14%	0%	3%
NNC(=O)c1ccc([N+](=O)[O-])c(CS(=O)(=O)c2ccc(Cl)cc2)c1	-99*	?	1	-3%	-10%	-2%
Cc1nc2c(c(SCC(=O)Nc3ccccc3C(F)(F)F)n1)CCC2	·	-5%	·	0%	-5%	1%
Cc1ccc(C)c(-n2cc(CNCCCn3cccn3)c(-c3ccccc3)n2)c1	7	12%	10	-7%	-1%	0%
O=C(CN1C2=NCCCN2c2ccccc21)c1ccc([N+](=O)[O-])cc1	-74*	-6%[11.4 µM]	5	-8%	0%	2%
CCOC(=O)c1ccccc1NC(=O)CSc1nc2ncccc2[nH]1	·	-7%	·	0%	-2%	17%
CC(C)CCn1c(=O)c2cccnc2n(CC(=O)Nc2ccccc2F)c1=O	·	0%	·	-1%	-3%	5%
CCOC(=O)C(C)N1N=C(/C=C/c2ccc(C)cc2)CCC1=O (configuration not stated)	-4	22%	-5	i	-12%	0%
O=C(Nc1cccnc1)c1ccc2snnc2c1	-125*	-18%	-151*	-9%	-18%	-1%
C/C=C(\C)CN1CCN(c2ccccc2)CC1	-1	16%	1	3%	32µM*	2%
CC(C)C(=O)Nc1c2c(nn1-c1ccc(F)cc1)CS(=O)(=O)C2	-109*	35%	-8	-5%	-9%	-5%
Cc1cc(OC(C)C(=O)Nc2c(C(=O)c3ccc(F)cc3)oc3ccccc23)ccc1Cl (configuration not stated)	·	17%	·	-1%	-4%	-4%
CCCCCn1c(=O)c(C(=O)c2ccccc2)nc2ccccc21	-78*	7%	-120*	3%	?	?
O=c1cc(-c2ccccc2)oc2ccccc12	-4	-13%	-2	-7%	-1%	1%
SMILES	KCNH2 3.1 block	RGS4 inhibitor	KCNH2 WT inh	PGK inhibitor	KAT2A inh	Pin1 inh
COc1ccc2c(c1)sc(N)[n+]2Cc1cc(C)cc2cccnc12	-77*	-5%	16	6%	-4%	7%
Cc1ccc(S(=O)(=O)N2CCOCC2)cc1C(=O)NCCCn1ccnc1	-11	4%	-90*	-1%	-3%	2%
O=C(Nc1ccc2c(c1)nc1n2CCN(Cc2ccccc2)C1)NC1CCCCC1	-85*	-19%	-15	-13%	-19%	2%
O=C(NCc1cccnc1)c1ccc(CS(=O)(=O)Cc2ccc(Cl)cc2)o1	-9	-20%	-9	-8%	-4%	-7%
Cc1ccc(NC(=O)CSc2nnc(COc3ccc(C#N)cc3)n2-c2ccccc2)cc1C	-71*	-11%	-13	-3%	-11%	2%
CC(C)CCc1noc(CN(CC2CCC2)CC2CCCO2)n1 (configuration not stated)	-72*	30%[11.4 µM]	-11	-2%	0%	-1%
O=C(Nc1cc(C(F)(F)F)ccc1-n1cncn1)c1cn2ccccc2n1	-207*	10%	-152*	-7%	-7%	7%
COc1cccc(CC(=O)Nc2nc(-c3ccc(F)c(F)c3)cs2)c1	-94*	-16%	-4	-7%	-7%	-3%
CC(=O)NS(=O)(=O)c1ccc(NC(=O)c2ccccn2)cc1	-14	-16%	2	i	1%	-1%
COC(=O)CSc1nnc(C)n1-c1ccc(C)cc1	2	-26%	-2	11%	0%	4%
Cc1cccc(NC(=O)Nc2c(C)n(C)n(-c3ccccc3)c2=O)c1	0	-35%[56.9 µM]	-102*	i	10%	-8%
CN1CCC(=C(c2ccccc2)c2ccc(Br)cc2)CC1	-97*	25%	-37	-3%	·	2%
Cc1cccc(Cc2c(C)nc3nc(SCC(=O)NCc4ccc(F)cc4)nn3c2C)c1	·	9%	·	10%	-6%	-1%
CCCCC(CC)C(=O)Nc1cc(C(=O)NCc2ccc(C)cc2)ccc1N1CCC2(CC1)CC(c1cccc(Br)c1)=NO2 (configuration not stated)	-9	7%	-4	4%	-16%	?
